Reference: PubChem BioAssay AID362 (NMMLSC, 2006)
Out of some 4,300 compounds screened, about 60 (1%) were called active.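 Rule for the calls: active = inhibition of labelled peptide binding to the formyl peptide receptor of at least 65%; inactive = the rest.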 The list comes from a sample in which actives are over-represented; it also holds similar structures and randomly drawn compounds.

Molecular target: fMet-Leu-Phe receptor (Homo sapiens) (UniProt P21462)
Test: FPR binders displacing fluorescent formyl peptide, primary screen, U937-FPR cells, fMLFK-FITC, flow cytometry (AID 362);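 for inhibition: plate controls were buffer control wells for no effect and unlabeled fMLFF blocking peptide for full effect; higher means less cell fluorescence so more probe displaced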
Details: fMLFK-FITC displacement; hits give high values, concentration not given here

Chain of fMet-Leu-Phe receptor (Homo sapiens) (P21462 whole entry, looked up): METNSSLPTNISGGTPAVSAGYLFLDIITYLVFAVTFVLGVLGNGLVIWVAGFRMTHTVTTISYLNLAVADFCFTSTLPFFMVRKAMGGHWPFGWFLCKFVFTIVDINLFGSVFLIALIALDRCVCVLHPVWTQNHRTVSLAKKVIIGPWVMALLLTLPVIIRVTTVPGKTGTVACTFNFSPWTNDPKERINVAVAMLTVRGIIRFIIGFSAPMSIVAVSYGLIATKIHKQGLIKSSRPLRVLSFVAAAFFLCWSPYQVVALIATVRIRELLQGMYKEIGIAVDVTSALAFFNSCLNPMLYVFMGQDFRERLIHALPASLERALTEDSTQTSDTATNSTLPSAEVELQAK

Structure (SMILES)	inhibition
CC1(C)CC(=O)C(C(c2ccc(Br)cc2)C2C(=O)CC(C)(C)CC2=O)C(=O)C1	74.7% (active)
CCCc1cc2c(=O)c(-c3nc(C)cs3)coc2cc1OC(C)=O	inactive
Cc1sc(NC(=O)C2CCCCC2C(=O)O)c(C(N)=O)c1-c1ccc(C(C)(C)C)cc1 (configuration not stated)	70.2% (active)
Cc1sc(NC(=O)C2C3CCC(C3)C2C(=O)O)c(C(N)=O)c1-c1ccc(C(C)(C)C)cc1 (configuration not stated)	82% (active)
CCOC(=O)c1c(-c2ccc(C)cc2)csc1NC(=O)C1CCCCC1C(=O)O (configuration not stated)	15.5% (inactive)
CCOC(=O)C1CCC(CN(Cc2ccccc2C)S(=O)(=O)c2cccc(C(F)(F)F)c2)CC1 (configuration not stated)	inactive
CCOc1ccc(C2C(C(=O)OCCOC(C)C)=C(C)NC3=C2C(=O)C(C(=O)OC)C(C)C3)cc1 (configuration not stated)	39.6% (inactive)
COC(=O)c1c(-c2ccccc2)csc1NC(=O)C1CCCCC1C(=O)O (configuration not stated)	inactive
COC(=O)CC/C(O)=C1\C(=O)CC(C)(C)CC1=NCCc1ccc(OC)c(OC)c1	3.2% (inactive)
CCCCc1cc(=O)oc2cc(OCC(=O)OCC)c(Cl)cc12	inactive
COC(=O)C1C(=O)C2=C(CC1C)NC(C)=C(C(=O)OCCOC(C)C)C2c1ccc(F)cc1 (configuration not stated)	14.3% (inactive)
N#CC1=C(SCC(=O)Nc2ccc(Cl)cc2)NC(=O)C(C#N)C12CCCCC2 (configuration not stated)	52.1% (inactive)
COc1ccccc1-c1c(C(F)(F)F)oc2cc(OC(=O)C(C)C)ccc2c1=O	92% (active)
O=C(CSc1nc(-c2ccccc2)nc2c1CCCC2)N1CCCCC1	86.8% (active)
CC(=O)Oc1ccc2c(=O)c(Oc3cc(C)cc(C)c3)c(C(F)(F)F)oc2c1	9.4% (inactive)
CCCCNC(=O)c1cn(CC(C)C)c(=O)c2c1c1ccccc1n2C	inactive
CCOC(=O)c1cnc2ccc(OC)cc2c1NC1CCCCC1	99.3% (active)
CC(C)(C)c1cc(NS(=O)(=O)c2ccccc2[N+](=O)[O-])cc(C(C)(C)C)c1O	9.2% (inactive)
CCCOCCOC(=O)C1=C(C)NC2=C(C(=O)C(C(=O)OC)C(C)C2)C1c1ccc(C)o1 (configuration not stated)	53.7% (inactive)
N#CC1=C(SCC(=O)Nc2ccc(F)cc2)NC(=O)C(C#N)C12CCCCC2 (configuration not stated)	15.5% (inactive)
CCOC(=O)c1c(NC(=O)C2CCCCC2C(=O)O)sc(C)c1-c1ccc(F)cc1 (configuration not stated)	57.3% (inactive)
CC(=O)Oc1ccc(C2Nc3c(C(=O)O)ccc([N+](=O)[O-])c3C3C=CCC32)cc1 (configuration not stated)	inactive

Structure (SMILES)	inhibition
CCOC(=O)c1c(NC(=O)C2C3CCC(C3)C2C(=O)O)sc(C)c1-c1ccc(Cl)cc1 (configuration not stated)	45.9% (inactive)
N#CC1=C(SCC(=O)Nc2ccc(Br)cc2)NC(=O)C(C#N)C12CCCCC2 (configuration not stated)	79.2% (active)
CCc1cc2c(=O)c(Oc3ccccc3)c(C(F)(F)F)oc2cc1OC	inactive
CC1(C)CC(=O)C(C(c2cccc(OCc3ccccc3)c2)C2C(=O)CC(C)(C)CC2=O)C(=O)C1	91.9% (active)
COc1c(OC(C)=O)ccc(C2Nc3ccc4ccccc4c3C3=C2C(=O)CC(C)(C)C3)c1[N+](=O)[O-] (configuration not stated)	inactive
COc1ccc(CNC(=O)CCCCCn2c(SCC(=O)NCC3CCCO3)nc3cc4c(cc3c2=O)OCO4)cc1 (configuration not stated)	2.8% (inactive)
CC(C)C(C(=O)O)N1C(=O)/C(=C/c2ccccn2)SC1=S (configuration not stated)	90.2% (active)
CC1=CC(C)C2(COC(=O)Nc3ccccc3)COC(c3cccnc3)C1C2C (configuration not stated)	inactive
CCOc1ccccc1C1C2=C(CC(C)(C)CC2=O)Nc2nc(C(F)(F)F)nn21 (configuration not stated)	14.1% (inactive)
CCSCCOC(=O)C1=C(C)NC2=C(C(=O)C(C(=O)OC)C(C)C2)C1c1c(F)cccc1Cl (configuration not stated)	inactive
COc1ccc(OC)c(C2/C(=C(\O)c3ccc(F)cc3)C(=O)C(=O)N2CCCCCC(=O)O)c1 (configuration not stated)	84.5% (active)
COc1ccc(C2/C(=C(/O)c3ccc(Cl)cc3)C(=O)C(=O)N2CC(C)C)c(OC)c1 (configuration not stated)	31.1% (inactive)
CCCOC(=O)C1=C(C)NC2=C(C(=O)C(C(=O)OC)C(C)C2)C1c1ccc(N(C)C)cc1 (configuration not stated)	23.6% (inactive)
CCOC(=O)c1c(NC(=O)C2CCCCC2C(=O)O)sc2c1CCC(C(C)(C)CC)C2 (configuration not stated)	21% (inactive)
CC(C)Cn1cc(C(=O)N2CCN(C(=O)c3ccco3)CC2)c2c3ccccc3n(C)c2c1=O	4% (inactive)
CCCOc1ccc(C(=O)CCNC(C(=O)O)C(C)C)cc1 (configuration not stated)	inactive
COc1ccc(C(=O)COC(=O)C(CC(C)C)N2C(=O)c3ccccc3C2=O)cc1 (configuration not stated)	inactive
CC(C)C(C(=O)O)N1C(=O)c2cccc([N+](=O)[O-])c2C1=O (configuration not stated)	17.7% (inactive)
COc1ccc2c(=O)c(-c3ccccc3OC)c(C(F)(F)F)oc2c1	inactive
CC(c1ccccc1)N1C(=O)/C(=C/c2c(N3CCCCC3)nc3ccccn3c2=O)SC1=S (configuration not stated)	inactive
Cc1ccn2c(NC(=O)C(C)(C)Oc3ccc(Cl)cc3)c(-c3cccs3)nc2c1	6% (inactive)
COC(=O)c1c(-c2ccc(C)c(C)c2)csc1NC(=O)C1CCCCC1C(=O)O (configuration not stated)	22.4% (inactive)

Structure (SMILES)	inhibition
CCOc1cc(C2C3=C(CC(C)(C)CC3=O)OC3=C2C(=O)CC(C)(C)C3)ccc1OC(=O)c1cccc(C)c1	inactive
COc1cc(C2C(C(=O)OC3CCCCCC3)=C(C)NC3=C2C(=O)CC(C)(C)C3)cc([N+](=O)[O-])c1O (configuration not stated)	59.7% (inactive)
O=C(CCCCCn1c(SCC(=O)NCc2ccccc2)nc2ccccc2c1=O)NCc1ccco1	3.6% (inactive)
CC1(C)CC(=O)C(C(c2ccco2)C2C(=O)CC(C)(C)CC2=O)C(=O)C1	30.9% (inactive)
CCC(C)C(Nc1ncnc2sc3c(c12)CCC3)C(=O)O (configuration not stated)	0.8% (inactive)
CCCCOc1cc(OCCCC)c2c3c(c(=O)oc2c1)CCC3	92.8% (active)
COc1ccc(C2C(C(=O)OC3CCCC3)=C(C)NC3=C2C(=O)CCC3)c(OC)c1OC (configuration not stated)	inactive
O=C(NCCCN1CCC(Cc2ccccc2)CC1)C1CCC(CNS(=O)(=O)c2ccccc2)CC1 (configuration not stated)	inactive
O=C(O)C1C2C=CC(C2)C1C(=O)NCC1CCCO1 (configuration not stated)	2.4% (inactive)
CCOC(=O)Oc1ccc2c(=O)c(-c3ccccc3OC)c(C(F)(F)F)oc2c1	36.6% (inactive)
CCOC(=O)c1cc2c(=O)n3ccccc3nc2n(CC(C)C)c1=NC(=O)c1ccccc1OCC	inactive
COCCOC(=O)C1=C(C)NC2=C(C(=O)C(C(=O)OC)C(C)C2)C1c1ccc(OC)cc1 (configuration not stated)	16.7% (inactive)
CCN(Cc1ccccc1)Cc1c(O)ccc2c(=O)c(Oc3ccc(OC)cc3)c(C(F)(F)F)oc12	inactive
CC1=C(C(=O)OC2CCCCC2)C(c2ccc(Cl)c([N+](=O)[O-])c2)C2=C(CCCC2=O)N1 (configuration not stated)	inactive
COCCOC(=O)C1=C(C)NC2=C(C(=O)C(C(=O)OC)C(C)C2)C1c1ccc(N(C)C)cc1 (configuration not stated)	64% (inactive)
O=C(COc1ccc(Cl)cc1)Oc1ccc2c3c(c(=O)oc2c1)CCC3	29.6% (inactive)
CCCCCOC(=O)c1cccc(N2C(=O)C3C4CCC(C4)C3C2=O)c1 (configuration not stated)	inactive
O=C(CSc1nc2ccccc2c(=O)n1CC1CCC(C(=O)NCc2ccco2)CC1)NCCC1=CCCCC1 (configuration not stated)	7.9% (inactive)
CCOC(=O)c1c(-c2ccc(OC)cc2)csc1NC(=O)C1CCCCC1C(=O)O (configuration not stated)	3% (inactive)
O=c1oc2cc(O)ccc2c2c1CCC2	7% (inactive)
CC(C)C(C(=O)O)n1c(O)c(C2=c3ccccc3=NC2=O)sc1=S (configuration not stated)	106% (active)
COc1cc(C2NC(=O)NC(C)=C2C(=O)OC2CCCCCC2)ccc1O (configuration not stated)	inactive

Structure (SMILES)	inhibition
CCCOc1ccc(C2NC(=O)NC(C)=C2C(=O)OCC(C)CCC)cc1 (configuration not stated)	inactive
CCN(CC)CC(=O)N1CCCc2c1c(=O)oc1ccc(OC(C)=O)cc21	inactive
CCOc1ccc(C2C(C(=O)OC3CCCCC3)=C(C)NC3=C2C(=O)CCC3)cc1OC (configuration not stated)	20.2% (inactive)
CCOC(=O)C1CCC(CN(Cc2ccc(Cl)cc2)S(=O)(=O)c2ccc([N+](=O)[O-])cc2)CC1 (configuration not stated)	inactive
CC(=O)c1ccc(N2CCN(C(=O)c3cn(CC(C)C)c(=O)c4c3c3ccccc3n4C)CC2)cc1	2.2% (inactive)
CCCCCCOC(=O)C1=C(C)NC(=O)NC1c1cc(OC)c(O)c(OC)c1 (configuration not stated)	inactive
Cc1ccc(C2C3=C(CC(C)(C)CC3=O)Nc3[nH]n(-c4ccccc4)c(=O)c32)cc1 (configuration not stated)	65.6% (active)
CCCN(CCC)Cc1c(O)ccc2c(=O)c(Oc3cc(C)cc(C)c3)c(C(F)(F)F)oc12	17.9% (inactive)
CC1(C)CC(=O)C2=C(C1)c1c(ccc3ccccc13)NC2c1cc([N+](=O)[O-])ccc1N1CCOCC1 (configuration not stated)	71.9% (active)
COc1ccccc1C1/C(=C(\O)c2ccc(F)cc2)C(=O)C(=O)N1CCCCCC(=O)O (configuration not stated)	11.2% (inactive)
CCCCCCc1cc2c3c(c(=O)oc2cc1OCC(=O)O)CCCC3	47.7% (inactive)
CCCOC(=O)c1c(NC(=O)C2C3C=CC(C3)C2C(=O)O)sc2c1CCCC2 (configuration not stated)	inactive
COc1ccc(C2NC(=O)NC(C)=C2C(=O)OC2CCCCCC2)cc1 (configuration not stated)	inactive
COc1cccc(C(C2C(=O)CC(C)(C)CC2=O)C2C(=O)CC(C)(C)CC2=O)c1	53.4% (inactive)
CCCN(CCC)Cc1c(O)ccc2c(=O)c(Oc3ccc(OC)cc3)c(C(F)(F)F)oc12	inactive
CCCCCC(=O)Oc1cccc(N2C(=O)C3C4CCC(C4)C3C2=O)c1 (configuration not stated)	inactive
O=c1oc2cc(O)cc(O)c2c2c1CCC2	81.6% (active)
CCOc1ccccc1C(=O)NC1(C(F)(F)F)C(=O)Nc2c1c(=O)[nH]c(=O)n2-c1ccc(C)cc1 (configuration not stated)	65.3% (active)
CCCc1cc2c(=O)c(-c3nc(C)cs3)c(C)oc2cc1OC(C)=O	72.7% (active)
CCCOC(=O)c1c(NC(=O)C2CCCCC2C(=O)O)sc(C)c1-c1ccc(F)cc1 (configuration not stated)	17.2% (inactive)
CCc1cc2c(=O)c(Oc3ccccc3)c(C(F)(F)F)oc2cc1O	70.8% (active)
